Screen size: about 69,000 compounds; about 8,600 (12%) showed an effect of 50% or more. This excerpt belongs to a sample that is enriched for strong results.
What follows are molecules tested on Plasmodium berghei (assay: Screen against P. berghei liver stage (PbLuc), transformed with Luciferase, at 10uM). Settings: tested at 10 uM.
Format: functional, HepG2

SMILES	INHIBITION
CC(=O)N1CCC(c2ccnc(Nc3cc(C(F)(F)F)ccn3)n2)C1 (stereo not drawn)	2.55%
CCC(NC(=O)c1nn(C)cc1C(=O)O)c1ccccc1 (stereo not drawn)	15.9%
Cn1c(-c2ccccc2Cl)nc2cc(C(=O)NCCOCCO)cnc21	-50.7%
CCOCC1CN(Cc2ccc(F)cc2)Cc2nn(CC3CC3)cc21 (stereo not drawn)	5.96%
CCc1noc(Cn2c(=O)c3c(C(F)(F)F)cc(C)nc3n2C)n1	-7.93%
Cc1nc(C)c(CN2CCC(N(C)Cc3nnc(C4CC4)o3)C2)s1 (stereo not drawn)	-21.9%
CCCN(C)CCC(=O)N1CCCC1Cn1cccn1 (stereo not drawn)	-15.5%
CC(=O)NCc1ccc(C(=O)N2CCCC2c2cnn(C)c2)cc1 (stereo not drawn)	-12.1%
CC(C)c1cncnc1N1CC[C@H](N2CCOCC2)[C@H](CCCO)C1	30.5%
Cc1c(C2CCCN(C(=O)c3cccnc3)C2)n2c(nc1=O)CCC2 (stereo not drawn)	-73.1%
CCc1cccc(CC)c1NC(=O)c1ccccc1N(C)S(C)(=O)=O	26.9%
Cn1cc(N2CC3(COCCN(Cc4ccccn4)C3)OCC2=O)cn1 (stereo not drawn)	-8.54%
CCOCCCNC(=O)C(C)n1cc(Br)cn1 (stereo not drawn)	5.05%
NCCC1CN(c2nc(-c3ccccc3)nc3c2CCNC3)CCO1 (stereo not drawn)	38.2%
O=C(CN1CCCC(c2ccn[nH]2)C1)Nc1nc2c(s1)CCC2 (stereo not drawn)	83.2%
COc1cc(C(=O)N(Cc2ccco2)C2CC2)cc2c1OCCO2	-2.37%
CCOc1ccnc(N2CCN(C(=O)CCc3ccncc3)CC2)n1	-17%
Cc1ccc(CN2CCS(=O)(=O)C(C)(C)C2)cc1C	70.1%
Cc1ccc(C)c(-n2cc(CN3CCOCC3)c(-c3ccccc3)n2)c1	33.4%
CN1CCN(Cc2cccnc2)C2(CCN(Cc3ccccn3)C2)C1=O (stereo not drawn)	-16%
COc1ccc(C2=CCN(C(=O)C3CCC3)CC2)cc1	-6.44%
CCNC(=O)[C@@H]1C[C@@H](NC(=O)c2cc(C)on2)CN1Cc1ccccn1	54.8%
COCC1CN(Cc2ccccn2)Cc2cn(C)nc21 (stereo not drawn)	45.1%
CN(C)c1nc(NCCCN2CCc3ccccc32)ncc1F	55.1%
O=c1cc(N2CCNCC2)cnn1CCc1ccc(F)cc1	32.8%
CCc1nn(C)c(Cl)c1CN1CCCC2(CC1)CN(C)C(=O)O2 (stereo not drawn)	53.4%

SMILES	INHIBITION
Cc1nc(CN(C)Cc2csc(-c3cccs3)n2)co1	15.7%
CS(=O)(=O)NCC1OCCc2cn(CC3CC3)nc21 (stereo not drawn)	44.2%
CCCNC(=O)CN1CCC(NC(=O)c2cc(CC)ccc2O)CC1	-23.15%
COCCN1CCN(Cc2nc(-c3ccoc3)no2)CC1	31.1%
CCCn1nnnc1COc1cc(OC)ccc1C(=O)OC	18.4%
Cn1nc(CN2CCCC2)c2c1CN(c1cnccn1)CC2	54.8%
COCc1cc(N(C)Cc2ncnn2C)nc(C(C)(C)C)n1	50.8%
O=C(NCCc1ccccn1)N1CCOC(c2ccccc2Cl)C1 (stereo not drawn)	-4.63%
CCc1ccc(C(=O)Nc2ccc3c(c2)N(C)CCN(C)C3)o1	66.9%
Cc1ncsc1CCN(C)C(=O)C(c1cccnc1)N1CCOCC1 (stereo not drawn)	0.266%
O=C(Cc1ccc(F)cc1)NCCNCc1cccc(O)c1	5.9%
Fc1ccc(-c2nc(CNC3CCc4ncnn4C3)co2)cc1 (stereo not drawn)	23.7%
CC(O)c1cn(Cc2ccc(Cl)cc2Cl)nn1 (stereo not drawn)	7.92%
COCC1Cn2nnc(-c3cnn(C)c3)c2CN1Cc1ccc(C)s1 (stereo not drawn)	11.8%
Cc1nc(NCCc2ccccc2)cc(C(=O)N2CCOCC2)n1	38.5%
CCc1nc(C)c(CN2CCN(c3ncnc4c(C)csc34)CC2)[nH]1	4.35%
Cc1nc(COC[C@@]23CCC[C@@H]2CN(Cc2nccs2)C3)cs1	42.6%
CC(C)(C)NC(=O)CN1CCCN(Cc2cc(C#N)ccc2F)CC1	-24.9%
CC1(C(=O)NC2CCCC2)CN(c2cnccn2)CCO1 (stereo not drawn)	12.3%
O=C(c1cc(=O)c(OCc2ccccc2F)co1)N1CCCC1	-51.9%
COc1cc(F)c(-n2cnc(CCNC(C)=O)c2)cc1F	4.1%
COCC(O)CN(C)c1cc(C(F)(F)F)nc(-c2cccnc2)n1 (stereo not drawn)	85.1%
COCCC(=O)N1Cc2ccccc2OC2(CCOCC2)C1	26.05%
Cc1nn(C)c2c(=O)n(C(C)C)c(NCC3CCCO3)nc12 (stereo not drawn)	3.58%
COc1c(CNC2CCOc3c(F)cccc32)c(C)nn1C (stereo not drawn)	20%
Cc1cccc(C(=O)N2C[C@@H]3CC[C@H](Oc4cccc(F)c4)[C@@H]3C2)n1	25.6%

SMILES	INHIBITION
COc1cc(C2SC(C)=Nc3c2c(=O)[nH]n3C2CCCC2)ccc1O (stereo not drawn)	24.7%
N#Cc1cc2c(nc1SCc1cc(O)nc(O)n1)CCCC2	32.3%
Cn1cnnc1-c1ccnc(NCc2ccc(Br)cc2)c1	8.05%
Cc1ccc(CN2C[C@@H]3[C@@H](C(=O)N4CCCC4)CCS(=O)(=O)[C@@H]3C2)cc1	-10.9%
Cc1occc1C(=O)NCC(=O)N(C)CCCOc1ccc(F)cc1	26.7%
Cc1cncc(C2CCN(Cc3ccc(S(C)(=O)=O)cc3)CC2)n1	25.3%
COCCN(Cc1ccc(F)cc1Cl)C(=O)c1csnn1	39.5%
CC(Cn1cccn1)NC(=O)NCc1ccc(OC2CCCC2)nc1 (stereo not drawn)	54.4%
CC(=O)N1CCN(C(=O)CCNc2snc(Cl)c2C#N)CC1	-27%
Cc1ccc(C(=O)N2Cc3c(CN(C)C)nn(C)c3C2)cc1C	14.6%
CC(C(=O)Nc1sccc1C(N)=O)N(C)CCOc1ccccc1 (stereo not drawn)	94%
CC(C)C1CN(C(=O)c2cccs2)CCS1 (stereo not drawn)	29.5%
COc1ccc(C(=O)C2CCCN(c3nccc(N)n3)C2)c(C)c1 (stereo not drawn)	51.2%
CN(C)S(=O)(=O)N1CCN(C(=O)c2cc(-c3ccc(Br)s3)n[nH]2)CC1	11.2%
CCc1cc(N(C)Cc2[nH]nc3c2CCC3)nc(N2CCOCC2)n1	51.1%
COc1cccc(CSC=C2Nc3ccccc3S(=O)(=O)N2)c1	27.7%
CC(C)N1CCC(CC(=O)NC(C(=O)O)c2cccc(F)c2)CC1 (stereo not drawn)	36.7%
CCn1nc(C)c2nnn(CC(=O)Nc3cccc(C)c3)c(=O)c21	42.4%
Cc1ccc2cc(C(=O)NCCN3CCS(=O)(=O)CC3)c(C)nc2c1	74.7%
CN(C)C(=O)[C@H]1C[C@H]2CN(S(=O)(=O)Cc3ccccc3)C[C@@H]1O2	19.9%
COC(=O)NCC(=O)N1CCCC1c1nc(-c2ccccc2F)c[nH]1 (stereo not drawn)	60.3%
COc1ccc(C(C)N2CCC(C(=O)NC3CC3)CC2)cc1Cl (stereo not drawn)	41.5%
Fc1ccc2[nH]c3c(c2c1)CCN1C(c2ccccn2)N2CCC31CC2 (stereo not drawn)	-23.4%
COc1ccc(CN2C[C@@H]3OCCN(C)[C@@H]3C2)cc1	22.9%
COCCN1CCC2(CC1)CC1(CCN(S(C)(=O)=O)CC1)N(C)C2=O	40.8%
C[C@@H]1CN(C(=O)C2(Cn3cccn3)CC2)CC[C@@]1(O)C1CC1	24.205%

SMILES	INHIBITION
CCN1CC2(CCNCC2)COc2ccccc2S1(=O)=O	-0.79%
Cc1noc(C)c1CNC(=O)N1CCC(Cc2cnn(C)c2)C1 (stereo not drawn)	20.2%
Clc1ccc(CN2CCc3c(ncn3C3CC3)C2)c2ncccc12	66.3%
CNC(=O)c1n[nH]c2c1C(c1cccc3c1OC(C)(C)C3)CC(=O)N2 (stereo not drawn)	50.1%
CN1CCCC(C(=O)N2CCC(Oc3ccc(C#N)cn3)CC2)C1 (stereo not drawn)	74.4%
CN(C)Cc1ccnc(C2CN(Cc3c(F)cccc3F)CCO2)n1 (stereo not drawn)	8.53%
O=c1cc(N2CCCC2)cnn1CCc1cccc(F)c1	52.6%
CN(Cc1ccco1)C(=O)C1=NN(C)C(=O)CC1	-14.3%
COc1ccccc1OC1CN(C(=O)Cc2c(C)nc3ccccn23)C1	-7.2%
Cn1ccnc1C1(O)CCCN(Cc2ccncc2)CC1 (stereo not drawn)	7.36%
O=C(c1ccc(S(=O)(=O)N2CCSCC2)cc1)N1CCCCCC1	24.2%
O=C(Nc1nc2c(s1)CN(S(=O)(=O)C1CC1)CC2)c1ccccn1	39.3%
O=C(Cc1ccccn1)N1CCC2(CC1)CN(CC1CC1)C(=O)CO2	15.3%
C[C@@H](NC(=O)c1cnccn1)c1c(-c2ccc(Cl)cc2)noc1C(=O)O	26%
Cn1nc2c(c1NC(=O)c1ccc(C3CCCN3C3CCC3)s1)CCC2 (stereo not drawn)	15.4%
O=C(c1cnoc1)N1CCC[C@]2(C[C@H](Oc3ncccc3F)CO2)C1	-28.2%
CC(=O)NC1CCCN(C(=O)NCCOc2ccc3c(c2)OCO3)C1 (stereo not drawn)	15.6%
O=C(COc1coc(CN2CCOCC2)cc1=O)Nc1ccccc1F	-0.532%
CC(C)c1nc(CN(C)C2CCN(Cc3nnc(C4CC4)o3)C2)no1 (stereo not drawn)	-25.9%
Cc1cccc(NC(=O)C2CCc3ccccc3N2)c1 (stereo not drawn)	-71.7%
COCCN1CCCc2sc(C(=O)N3CCCN(C)CC3)nc21	5.36%
CC(C)N1CCc2c(c(COc3cccnc3)nn2CC2CC2)C1	12.7%
Cc1nnsc1CNC(=O)c1ccc2c(c1)nc(N1CCOCC1)n2C	-24.6%
CC(C)CN(C)S(=O)(=O)c1ccc(Cl)cc1C#N	-10.4%
CCN1CC2(CCC1=O)CCN(C(=O)c1ccc(C)cc1O)CC2	18.6%

— ChEMBL document CHEMBL4513216, “Probing the Open Global Health Chemical Diversity Library for Multistage-Active Starting Points for Next-Generation Antimalarials” (ACS Infect Dis, 2020)
